Compounds with a hit are over-represented: about 2.3% of the library has one in this group of screens.
Abeta rescue = restores growth of yeast expressing A-beta42 peptide. yeast expressing A-beta42, growth rescue, OD600, 48 h; response scale: 0% DMSO, 100% iron-clioquinol control. Potency, µM (doses to about 46.1 µM), actives largely listed as activators. 0.063% of 410,000 active. AID 1347071; also: potency is read from the fitted curve at half-maximal effect; nearly all actives have a fitted effect of over 55% in size
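Yeast A-beta toxicity model in growth medium with pinned compounds, 48 h at 30 C; growth read as absorbance at 600 nm. Normalized to FeCl3/clioquinol equimolar mix (positive) and DMSO (negative).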
TDP43 rescue = TDP-43 toxicity inhibition in yeast; TDP-43 expressing yeast growth rescue, BacTiter-Glo, 24 h; Potency, µM (doses to about 46.1 µM), without a hit: at the top dose growth rescue (activation), actives largely listed as activators; 1.8% of 410,000 active; AID 652104; also: potency is read from the fitted curve at half-maximal effect; % of control where 0% means no effect; nearly all actives have a fitted effect of over 50% in size
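Cell-based yeast growth screen: TDP-43 expression induced in galactose, inoculum OD600=0.02 after raffinose pregrowth to mid-log. Read-out BacTiter-Glo luminescence at 24 hr, 30 deg C; inhibition of toxicity seen as signal increase.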
pAkt inh = Akt phosphorylation inhibition. AID 651550. 0.32% of 360,000 active. activity change, % for hits at 50 µM. Neuro2A IGF-stimulated pAkt S473 HTRF, 20 min; stronger effect = lower value; in the data active = activity change below about -80%; inconclusive = mostly about -51% to -80%; also: % is scaled to controls: 0 for no effect and ±100 for the full control effect
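Neuro2A cells in DMEM with 0.5% FBS, overnight at 37 deg C, given compound at single 50 µM final, then IGF (6 nM final) for 20 min at 37 deg C. Lysed; phospho-Akt Ser473 by HTRF after 24 h, 665/615 ratio.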
FUS suppressor = suppressors of FUS proteinopathy in yeast. S. cerevisiae FUS-expressing, growth rescue, OD600, 24 h. Potency, µM (doses to about 76.6 µM), hits mostly activators. 0.24% of 390,000 active;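 also: potency is read from the fitted curve at half-maximal effect; plate controls were DMSO vehicle for no effect and reference control for full effect; nearly all actives have a fitted effect of over 55% in size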
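Quantitative HTS measuring growth restoration of FUS-toxic yeast. Galactose-induced cells (OD 0.005) were exposed 24hr at 30C to compounds at several concentrations, then absorbance at 600 nm was recorded.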
aSyn rescue = inhibitors of alpha-synuclein toxicity in yeast; Yeast expressing alpha-synuclein, growth rescue, BacTiter-Glo, 24 h; Potency, µM (doses to about 46.1 µM), for inactives: top-dose growth rescue (activation), hits mostly activators; 0.14% of 370,000 active; AID 652106; also: potency is read from the fitted curve at half-maximal effect; % of control where 0% means no effect; nearly all actives have a fitted effect of over 65% in size
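Readout is rescue of growth in alpha-synuclein-expressing yeast, so inhibitors of toxicity appear as activators. Growth after 24 hr at 30 deg C in galactose medium is quantified by luminescence.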
Numbers without * were called inactive; i = inactive; ? = inconclusive; · = no result shown. Unless noted, calls follow the shape of the dose curve; as a rule, active = well fitted curve in the direction sought with a large enough effect; inconclusive = small, poorly fitted or top-dose-only effect, or another doubt; inactive = no such curve, though single readings can be large; an effect the other way counts as inactive or inconclusive.

SMILES	Abeta rescue	TDP43 rescue	pAkt inh	FUS suppressor	aSyn rescue
CCCCOc1cccc(C(=O)NC(=S)Nc2cccnc2)c1	i	25µM*	i	·	-1%
N#CN=c1snc(-c2ccccc2Cl)n1-c1ccc(F)cc1	·	·	·	·	7%
CN(N=O)c1ccc(/C=C/c2ccccc2)cc1	·	·	·	·	5%
COc1ccccc1-c1nnc2sc(COc3ccc(Cl)cc3)nn12	i	18µM*	i	?	29%
CCC1S/C(=C(\C#N)C(=O)NCc2ccco2)N(c2ccc(Br)cc2)C1=O (centres undefined)	i	2%	-107%*	i	-5%
COc1ccc(C(=O)NC23CC4CC(CC(C4)C2)C3)cc1	i	22%	i	i	5%
CC1=C(c2ccc(C(C)C)cc2)S(=O)(=O)NC1=NCc1ccccc1Br	i	-1%	·	i	·
Cc1ccc(-n2ncc(C(=O)Nc3ccc4c(c3)OCO4)c2C2CCN(C(=O)OC(C)(C)C)CC2)cc1	i	2%	·	28µM*	·
O=C(c1cc(-c2ccccc2)nc2ccccc12)N1N=C(C(F)F)CC1(O)C(F)F (centres undefined)	i	11%	?	i	10%
COc1ccccc1N1CCN(C(=O)c2cc3c(=O)n4ccccc4nc3s2)CC1	i	20µM*	i	i	8%
COC(=O)CC1(c2cccc3ccccc23)C(=O)c2ccccc2C1=O	i	22µM*	i	i	6%
CCCS(=O)(=O)c1ncc(Cl)c(C(=O)N(Cc2ccccc2)Cc2ccco2)n1	i	16µM*	·	i	23%
O=C(c1ccc2c(c1)N(Cc1ccc(Cl)cc1)C(=O)c1ccccc1S2(=O)=O)N1CCCCCC1	i	18%	·	28µM*	·
CCCC(=O)OC1=C(C(C)=O)N(Cc2ccccc2)S(=O)(=O)c2ccccc21	i	11µM*	·	i	·
Cc1ccc(N2C(=O)c3ccccc3C2Nc2ccc(S(=O)(=O)N3CCCCC3)cc2)nc1 (centres undefined)	i	?	i	35µM*	0%
COc1cc(-c2csc(C)n2)ccc1O	i	16%	i	i	0%
O=C(Nc1cccc(C(F)(F)F)c1)c1ccc(Cn2cc(Br)cn2)o1	i	13µM*	i	i	-12%
O=C(CC(c1ccccc1)c1ccccc1)OCn1nnc2ccccc2c1=O	i	18µM*	i	i	14%
COC(=O)N[C@@H]1C[C@H]2[C@@H]3CC[C@H]4C[C@@H](OC)CC[C@]4(C)[C@H]3CC[C@]12C	i	4%	i	i	-11%
Cc1cc(Nc2ccc(C(C)C)cc2)nc(-n2nc(C)cc2C)n1	i	20µM*	·	?	·
CCCCCc1cc(O)c2c(C)cc(=O)oc2c1	i	3.2µM*	i	i	-9%
COc1cc(Nc2nc(SCc3ccccc3F)nc3ccccc23)cc(OC)c1	i	?	·	i	·
C[C@@H](C(=O)NCCc1ccccc1)N1C(=O)N2CCc3c([nH]c4ccccc34)[C@@]2(C)C1=O	i	35µM*	i	i	?
COc1ccc2c(c1)/C(=N/OC(=O)c1cccs1)CCC2	i	?	i	i	1%
O=C1NC[C@H](c2ccccc2)OC(=O)[C@H](Cc2ccc(F)cc2)CC/C=C/C[C@@H]1CC(=O)N(CCO)Cc1ccccc1	i	18%	i	?	4%
SMILES	Abeta rescue	TDP43 rescue	pAkt inh	FUS suppressor	aSyn rescue
O=C1CC(c2ccc3c(c2)OCCO3)Oc2ccc([N+](=O)[O-])cc21 (centres undefined)	i	7%	i	i	-12%
COc1cc2c(NC3CCN(C)CC3)nc(N3CCCN(C)CC3)nc2cc1OCCCN1CCOCC1	·	·	·	·	6%
CCOC(=O)CSC1=C(C#N)C(c2ccccc2F)C(C(C)=O)=C(C)N1 (centres undefined)	i	-6%	·	i	-17%
Cc1cccnc1NC(=O)Nc1cccs1	i	5µM*	i	i	0%
COc1ccccc1OCCn1cc(/C=N/NC(=O)c2ccncc2)c2ccccc21	i	13µM*	i	i	10%
C(=C\c1ccnc2ccccc12)/c1ccc(N2CCOCC2)cc1	·	·	·	·	-31%
Cc1ccc(-n2nnnc2SCC(=O)NCCc2ccccc2)cc1C	i	22µM*	·	i	·
CCCn1c(SCc2nc(-c3ccccc3OCC)no2)nnc1-c1ccc(Cl)cc1	i	?	·	?	·
O=C1C=Cc2cccc3ccc(O)c1c23	i	-48%	i	i	35µM*
CCOc1ccc(NC(=O)CSc2nnc(CNC(=O)C34CC5CC(CC(C5)C3)C4)n2CC)cc1	i	-1%	·	i	·
O=C(Nc1ccc(Br)cc1)N1CCC(CN2CCCC2)CC1	i	8%	·	i	·
Cc1ccc(S(=O)(=O)N2CCN(C(=O)CCOc3cc(C)ccc3C)CC2)cc1	i	35µM*	i	i	10%
N#Cc1c(-c2cccc([N+](=O)[O-])c2)nc2n(c1=O)CCS2	?	11µM*	i	i	2%
COC(=O)C(C)NC(=S)N1CCN(c2c(F)cc3c(=O)c(C(=O)O)cn(C4CC4)c3c2OC)CC1C (centres undefined)	i	?	i	32µM*	7%
O=C(CSc1ccc2c(c1)OCCO2)Nc1ncccc1O	i	11%	i	i	2%
Oc1ccc(C=NN=C2c3ccccc3-c3ccccc32)c(O)c1	i	11µM*	i	·	-35%
COC(=O)/N=C(/Cc1ccc(OC)cc1)c1ccc(OC)cc1	i	22µM*	i	i	-3%
CCNC(=O)CSc1nnc(C2CC2)n1-c1ccccc1	i	24%	i	i	-4%
Cc1ccc(S(=O)(=O)C(CNS(=O)(=O)c2ccc(F)c(C(F)(F)F)c2)c2ccco2)cc1 (centres undefined)	i	4µM*	·	i	·
CCOC(=O)c1c(C)oc2nc(C)nc(NCC3CCN(Cc4cccc(Cl)c4)CC3)c12	i	-5%	·	i	·
Cc1cc(OCc2cccc(S(=O)(=O)N3CCOCC3)c2)ccc1Cl	i	35µM*	i	i	0%
COc1ccccc1Cc1c(-c2ccc(Cl)cc2)nc2c(C)cc(Br)cn12	i	25µM*	i	?	-10%

Screens as filed in PubChem BioAssay.
